{"source": "the supplement of paper PMC11732987", "about": "“Enantioselective OTUD7B fragment discovery through chemoproteomics screening and high-throughput optimisation” (Communications Chemistry, 2025)", "test_in_all_cases": "log2 ratio of Biotin-Ahx-Ub-VS probe labelling (fragment/DMSO); higher = less target engagement (more negative = stronger competition), active = hit call of the paper (q ≤ 0.05, log2 ratio ≤ -1)", "settings_in_all_cases": "compound concentration: 200 uM; treatment time: 3 h", "key": {"OTUD6B": {"molecular_target": "T1, OTUD6B (UniProt Q8N6M0)", "T1 sequence (whole entry)": "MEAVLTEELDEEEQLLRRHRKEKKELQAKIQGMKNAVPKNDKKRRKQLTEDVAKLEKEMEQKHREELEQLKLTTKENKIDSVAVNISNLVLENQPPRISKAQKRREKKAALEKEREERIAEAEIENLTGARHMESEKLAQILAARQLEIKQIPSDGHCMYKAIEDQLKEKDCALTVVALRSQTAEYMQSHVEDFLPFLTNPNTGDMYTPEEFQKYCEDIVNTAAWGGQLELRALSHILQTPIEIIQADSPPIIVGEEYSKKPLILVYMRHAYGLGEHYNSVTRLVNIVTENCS", "summary_of_the_method": "(§1)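 HEK293T lysate (495 µg per sample, in Tris/CHAPS/IGEPAL buffer with protease inhibitors) was treated in triplicate with fragment at 200 µM or with DMSO for 3 h. It was then treated with Biotin-Ahx-Ub-VS (0.5 µM final) for 1 h. Labelled DUBs were NeutrAvidin-enriched, digested with LysC and trypsin, and run by diaPASEF LC-MS/MS. Spectronaut label-free quantities were global-median-normalised. Values are average log2 ratios fragment/DMSO by unpaired t-test, using proteins with ≥2 unique peptides.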"}, "OTUD7B": {"molecular_target": "T2, OTUD7B (UniProt Q6GQQ9)", "T2 sequence (whole entry)": "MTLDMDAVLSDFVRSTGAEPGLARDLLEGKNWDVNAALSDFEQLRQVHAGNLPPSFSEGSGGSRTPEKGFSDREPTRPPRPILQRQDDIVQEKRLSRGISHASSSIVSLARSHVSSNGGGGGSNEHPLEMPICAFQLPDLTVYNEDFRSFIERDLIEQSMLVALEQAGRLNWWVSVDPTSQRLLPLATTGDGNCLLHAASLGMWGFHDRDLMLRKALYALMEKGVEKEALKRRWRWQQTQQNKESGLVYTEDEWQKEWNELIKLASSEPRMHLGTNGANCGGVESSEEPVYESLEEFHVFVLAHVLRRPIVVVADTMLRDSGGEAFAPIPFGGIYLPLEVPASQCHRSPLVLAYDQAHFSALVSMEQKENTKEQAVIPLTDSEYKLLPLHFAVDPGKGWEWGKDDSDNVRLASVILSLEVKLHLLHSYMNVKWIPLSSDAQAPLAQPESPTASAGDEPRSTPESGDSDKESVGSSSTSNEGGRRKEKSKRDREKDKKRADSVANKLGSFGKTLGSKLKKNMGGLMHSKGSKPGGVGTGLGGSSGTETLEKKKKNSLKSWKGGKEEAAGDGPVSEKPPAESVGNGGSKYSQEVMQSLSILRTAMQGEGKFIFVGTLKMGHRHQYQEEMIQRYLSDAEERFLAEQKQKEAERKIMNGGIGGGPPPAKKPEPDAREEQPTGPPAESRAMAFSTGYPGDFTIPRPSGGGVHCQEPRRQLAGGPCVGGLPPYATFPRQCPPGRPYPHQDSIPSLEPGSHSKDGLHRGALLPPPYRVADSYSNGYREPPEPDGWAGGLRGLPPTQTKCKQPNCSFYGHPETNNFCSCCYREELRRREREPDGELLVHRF", "summary_of_the_method": "as §1"}, "PRPF8": {"molecular_target": "PRPF8 (UniProt Q6P2Q9)", "summary_of_the_method": "as §1"}, "PSMD7": {"molecular_target": "T3, PSMD7 (UniProt P51665)", "T3 sequence (whole entry)": "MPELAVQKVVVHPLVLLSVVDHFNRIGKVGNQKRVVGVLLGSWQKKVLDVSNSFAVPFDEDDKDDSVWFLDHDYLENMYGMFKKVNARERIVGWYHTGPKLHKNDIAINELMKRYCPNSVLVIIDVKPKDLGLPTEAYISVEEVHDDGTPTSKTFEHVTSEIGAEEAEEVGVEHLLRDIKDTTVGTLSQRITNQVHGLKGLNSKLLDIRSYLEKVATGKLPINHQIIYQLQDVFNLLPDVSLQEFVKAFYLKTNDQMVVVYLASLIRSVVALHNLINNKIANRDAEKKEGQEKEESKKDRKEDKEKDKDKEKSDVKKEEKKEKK", "summary_of_the_method": "as §1"}, "UCHL1": {"molecular_target": "UCHL1 (UniProt P09936)", "sequence (P09936 whole entry, looked up)": "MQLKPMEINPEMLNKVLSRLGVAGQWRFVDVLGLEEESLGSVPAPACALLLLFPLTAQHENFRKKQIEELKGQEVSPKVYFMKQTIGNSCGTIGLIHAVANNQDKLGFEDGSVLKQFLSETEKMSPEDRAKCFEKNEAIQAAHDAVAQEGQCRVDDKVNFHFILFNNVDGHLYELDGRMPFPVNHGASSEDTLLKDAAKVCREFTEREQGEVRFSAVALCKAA", "summary_of_the_method": "as §1"}, "UCHL3": {"molecular_target": "T4, UCHL3 (UniProt P15374)", "T4 sequence (whole entry)": "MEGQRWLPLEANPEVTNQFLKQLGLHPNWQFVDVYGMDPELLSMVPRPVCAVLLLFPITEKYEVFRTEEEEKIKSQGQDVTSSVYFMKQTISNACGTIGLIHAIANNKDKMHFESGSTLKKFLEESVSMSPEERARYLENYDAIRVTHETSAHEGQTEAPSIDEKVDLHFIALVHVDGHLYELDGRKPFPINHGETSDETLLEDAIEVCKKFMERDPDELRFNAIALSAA", "summary_of_the_method": "as §1"}, "UCHL5": {"molecular_target": "T5, UCHL5 (UniProt Q9Y5K5)", "T5 sequence (whole entry)": "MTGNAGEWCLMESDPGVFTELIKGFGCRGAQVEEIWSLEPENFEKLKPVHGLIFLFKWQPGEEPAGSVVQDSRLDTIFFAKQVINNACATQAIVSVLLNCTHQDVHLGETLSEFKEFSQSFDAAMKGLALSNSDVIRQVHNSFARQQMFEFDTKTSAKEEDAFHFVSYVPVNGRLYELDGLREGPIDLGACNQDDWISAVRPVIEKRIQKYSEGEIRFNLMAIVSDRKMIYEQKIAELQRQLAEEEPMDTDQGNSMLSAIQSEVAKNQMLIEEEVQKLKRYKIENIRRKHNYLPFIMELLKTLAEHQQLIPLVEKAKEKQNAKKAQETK", "summary_of_the_method": "as §1"}, "USP10": {"molecular_target": "USP10 (UniProt Q14694)", "sequence (Q14694 whole entry)": "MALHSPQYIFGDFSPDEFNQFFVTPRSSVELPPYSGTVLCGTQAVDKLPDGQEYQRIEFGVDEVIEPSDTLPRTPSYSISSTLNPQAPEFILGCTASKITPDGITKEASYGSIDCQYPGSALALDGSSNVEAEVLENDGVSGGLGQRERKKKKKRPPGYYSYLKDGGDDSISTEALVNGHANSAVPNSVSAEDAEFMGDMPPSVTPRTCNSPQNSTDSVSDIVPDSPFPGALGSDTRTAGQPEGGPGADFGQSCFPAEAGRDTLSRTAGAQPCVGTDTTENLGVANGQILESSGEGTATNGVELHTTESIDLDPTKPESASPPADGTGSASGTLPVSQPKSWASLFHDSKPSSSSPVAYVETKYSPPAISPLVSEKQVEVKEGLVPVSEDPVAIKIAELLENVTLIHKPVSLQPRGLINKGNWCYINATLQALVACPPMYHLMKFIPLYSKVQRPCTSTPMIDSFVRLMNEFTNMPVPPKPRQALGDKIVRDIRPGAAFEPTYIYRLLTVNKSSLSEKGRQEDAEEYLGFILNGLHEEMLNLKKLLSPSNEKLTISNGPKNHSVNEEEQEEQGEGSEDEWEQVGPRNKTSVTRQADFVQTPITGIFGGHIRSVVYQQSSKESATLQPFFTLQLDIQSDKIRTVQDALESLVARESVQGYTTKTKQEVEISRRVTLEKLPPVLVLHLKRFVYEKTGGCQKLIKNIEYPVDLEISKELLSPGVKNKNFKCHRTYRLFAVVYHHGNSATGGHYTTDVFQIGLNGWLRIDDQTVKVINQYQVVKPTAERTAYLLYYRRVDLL", "summary_of_the_method": "as §1"}, "USP15": {"molecular_target": "T6, USP15 (UniProt Q9Y4E8)", "T6 sequence (whole entry)": "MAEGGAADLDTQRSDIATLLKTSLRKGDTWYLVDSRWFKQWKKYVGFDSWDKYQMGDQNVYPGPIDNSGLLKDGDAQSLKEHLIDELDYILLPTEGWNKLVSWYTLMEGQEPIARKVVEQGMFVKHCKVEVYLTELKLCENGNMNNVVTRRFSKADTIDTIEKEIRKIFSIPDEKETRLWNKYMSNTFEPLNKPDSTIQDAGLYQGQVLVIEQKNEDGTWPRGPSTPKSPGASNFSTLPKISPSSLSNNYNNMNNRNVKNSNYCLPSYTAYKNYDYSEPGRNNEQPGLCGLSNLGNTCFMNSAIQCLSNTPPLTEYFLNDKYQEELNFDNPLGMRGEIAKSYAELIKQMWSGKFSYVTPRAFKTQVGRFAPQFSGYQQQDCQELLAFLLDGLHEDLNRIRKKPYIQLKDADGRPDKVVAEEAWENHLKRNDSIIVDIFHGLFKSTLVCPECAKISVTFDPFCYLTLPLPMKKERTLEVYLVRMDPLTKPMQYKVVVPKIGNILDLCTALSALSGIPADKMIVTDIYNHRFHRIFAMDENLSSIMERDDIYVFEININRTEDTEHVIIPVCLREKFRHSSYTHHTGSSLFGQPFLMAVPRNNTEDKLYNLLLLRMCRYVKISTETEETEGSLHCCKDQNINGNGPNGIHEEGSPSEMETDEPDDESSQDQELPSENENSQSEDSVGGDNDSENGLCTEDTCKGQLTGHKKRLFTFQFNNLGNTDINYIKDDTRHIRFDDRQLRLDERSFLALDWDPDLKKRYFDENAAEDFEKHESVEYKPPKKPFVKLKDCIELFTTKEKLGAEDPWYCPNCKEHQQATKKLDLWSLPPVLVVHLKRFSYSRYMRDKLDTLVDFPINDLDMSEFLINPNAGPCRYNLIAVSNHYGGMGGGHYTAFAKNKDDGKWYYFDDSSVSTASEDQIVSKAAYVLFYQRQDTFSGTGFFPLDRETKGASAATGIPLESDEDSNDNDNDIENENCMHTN", "summary_of_the_method": "as §1"}, "USP16": {"molecular_target": "USP16 (UniProt Q9Y5T5)", "sequence (Q9Y5T5 whole entry, looked up)": "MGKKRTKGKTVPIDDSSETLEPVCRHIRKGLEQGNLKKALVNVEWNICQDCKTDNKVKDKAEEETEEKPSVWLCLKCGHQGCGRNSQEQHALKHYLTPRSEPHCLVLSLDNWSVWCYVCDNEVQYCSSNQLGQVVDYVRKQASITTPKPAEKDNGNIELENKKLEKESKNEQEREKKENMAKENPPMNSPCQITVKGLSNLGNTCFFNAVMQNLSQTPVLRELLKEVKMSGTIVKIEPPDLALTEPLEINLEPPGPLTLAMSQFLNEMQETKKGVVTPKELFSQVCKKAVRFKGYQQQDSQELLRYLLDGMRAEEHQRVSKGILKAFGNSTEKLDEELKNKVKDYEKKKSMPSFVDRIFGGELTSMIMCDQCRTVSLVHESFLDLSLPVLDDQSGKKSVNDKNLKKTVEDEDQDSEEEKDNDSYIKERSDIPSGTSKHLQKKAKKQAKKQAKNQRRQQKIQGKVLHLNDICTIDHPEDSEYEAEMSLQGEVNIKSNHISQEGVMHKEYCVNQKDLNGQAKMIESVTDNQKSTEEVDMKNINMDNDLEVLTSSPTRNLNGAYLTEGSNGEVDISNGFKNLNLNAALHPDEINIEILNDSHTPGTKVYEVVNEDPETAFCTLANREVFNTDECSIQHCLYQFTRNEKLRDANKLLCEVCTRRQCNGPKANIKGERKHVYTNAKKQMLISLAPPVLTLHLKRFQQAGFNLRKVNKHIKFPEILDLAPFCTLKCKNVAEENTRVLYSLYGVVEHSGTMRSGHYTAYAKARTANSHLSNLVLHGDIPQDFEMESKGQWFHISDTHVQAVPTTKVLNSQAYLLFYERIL", "summary_of_the_method": "as §1"}}, "note": "Values without a mark were called inactive.", "data": [{"smiles": "O=C(O)C1Cc2ccccc2CN1C(=O)CCl", "note": "(stereo not given)", "values": [{"measurement": "log2 ratio of Biotin-Ahx-Ub-VS probe labelling", "setting": "OTUD6B", "result": -0.439}, {"measurement": "log2 ratio of Biotin-Ahx-Ub-VS probe labelling", "setting": "OTUD7B", "result": -0.732}, {"measurement": "log2 ratio of Biotin-Ahx-Ub-VS probe labelling", "setting": "PRPF8", "result": -0.175}, {"measurement": "log2 ratio of Biotin-Ahx-Ub-VS probe labelling", "setting": "PSMD7", "result": -0.239}, {"measurement": "log2 ratio of Biotin-Ahx-Ub-VS probe labelling", "setting": "UCHL1", "result": "-1.8 (active)"}, {"measurement": "log2 ratio of Biotin-Ahx-Ub-VS probe labelling", "setting": "UCHL3", "result": -0.19}, {"measurement": "log2 ratio of Biotin-Ahx-Ub-VS probe labelling", "setting": "UCHL5", "result": -0.324}, {"measurement": "log2 ratio of Biotin-Ahx-Ub-VS probe labelling", "setting": "USP10", "result": -0.112}, {"measurement": "log2 ratio of Biotin-Ahx-Ub-VS probe labelling", "setting": "USP15", "result": -0.35}, {"measurement": "log2 ratio of Biotin-Ahx-Ub-VS probe labelling", "setting": "USP16", "result": 0.23}]}]}
